# Bioassay records as filed in PubChem.
# Most compounds without a hit are left out; they make up all but 3.9% or so of the library.
# SKOV3 invasion – ovarian cancer metastasis inhibition, 3D TME model | SKOV3ip1-GFP adhesion/invasion on 3D omental model, fluorescence | Potency, µM (doses to about 45.8 µM), inactives show top-dose activity change, negative = inhibition, actives largely listed as inhibitors | AID 1963576 | 46,000 tested, 0.1% active;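 further: potency means the concentration at half of the fitted maximal effect; plate controls were DMSO wells for no effect and tomatine positive control wells for full effect; nearly all actives have a fitted effect of over 65% in size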
#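 Adhesion/invasion was scored as fixed GFP-labeled SKOV3ip1 cell counts (488/509 nm), normalized to DMSO and tomatine controls. Cancer cells in serum-free medium, with four compound doses (0.36-46 umol/L), sat 2 hr at RT then 16 hr at 37 C on a 48 hr fibroblast/mesothelial/ECM culture.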
# FH mod – Identification of activators of human fumarate hydratase by quantitative high-throughput screening. Fumarate hydratase, mitochondrial (Homo sapiens), P07954. Potency, µM (titrated, usually from 79.9 µM), inactives show at the highest dose activity change, negative = inhibition, most hits filed as inhibitors. 54,000 tested, 0.22% active. FH coupled MDH/diaphorase resazurin fluorescence, 15 min; further: potency means the concentration at half of the fitted maximal effect; on the % scale 0 is the no-effect control and ±100 the full control effect; the screen sought activators but most active calls are inhibition curves; nearly all actives have a fitted effect of over 45% in size
# Target sequence (P07954 whole entry, looked up): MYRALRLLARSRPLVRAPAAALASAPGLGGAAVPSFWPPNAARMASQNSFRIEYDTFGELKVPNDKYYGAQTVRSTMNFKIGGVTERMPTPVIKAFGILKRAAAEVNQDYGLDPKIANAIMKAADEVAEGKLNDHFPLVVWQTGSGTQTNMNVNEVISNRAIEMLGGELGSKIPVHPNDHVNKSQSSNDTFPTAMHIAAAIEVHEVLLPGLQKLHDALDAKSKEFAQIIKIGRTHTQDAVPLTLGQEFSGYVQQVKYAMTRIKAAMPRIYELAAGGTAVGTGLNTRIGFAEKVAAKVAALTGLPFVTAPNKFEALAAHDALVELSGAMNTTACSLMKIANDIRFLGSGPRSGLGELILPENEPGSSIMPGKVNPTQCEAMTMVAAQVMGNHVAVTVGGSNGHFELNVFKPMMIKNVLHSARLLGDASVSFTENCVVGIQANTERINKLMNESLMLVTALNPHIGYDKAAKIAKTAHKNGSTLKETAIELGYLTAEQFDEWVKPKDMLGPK
# NTMT1 inhibitor – inhibitors of human N-terminal methyltransferase NTMT1; Q9BV86; NTMT1 MTase-Glo SAH luminescence, purified enzyme; Potency, µM (doses to about 114 µM), inactives show top-dose activity change, negative = inhibition, actives largely listed as inhibitors; 59,000 tested, 2.5% active; AID 1645870;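 further: potency means the concentration at half of the fitted maximal effect; plate controls were DMSO vehicle for no effect and no enzyme for full effect; nearly all actives have a fitted effect of over 65% in size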
# DRV1 agonist – agonists of human resolvin D1 receptor DRV1 (GPR32); CHO-K1 GPR32 beta-arrestin PathHunter luminescence, 90 min; zero percent set by DMSO-only wells; 48,000 tested, 2.5% active; activation, % at 76.9 µM;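 active means activation of at least 60% and not above a set upper limit, about 1 call in 100 departs from these limits; inconclusive means activation of 40% to 60%, or above that upper limit; inactive means activation under 40%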; further: 0% is about no effect
#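 Beta-arrestin recruitment read-out: luminescence from complemented beta-Gal in CHO-K1 GPR32 PathHunter cells, measured 1 h after detection reagent at ambient temperature following 90 min compound exposure at 37 °C; DMSO served as basal (EC0) control.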
# * hit, by the source's call; i = inactive; ? = inconclusive; . = not tested or not shown; ! = repeats disagree; [ ] = another dose, or the depositor's remark. Unless noted, the call rests on the fitted dose curve; in most records, active means well fitted curve in the direction sought with a large enough effect; inconclusive means small, poorly fitted or top-dose-only effect, or another doubt; inactive means no such curve, though single readings can be large; an effect the other way counts as inactive or inconclusive.
SMILES,SKOV3 invasion,FH mod,NTMT1 inhibitor,DRV1 agonist
COc1cc2nc(Nc3cccc(C)c3)nc(N)c2cc1OC,?,-9%,?,10
Cc1ccc(NC(=O)CSc2ncc(S(=O)(=O)c3ccc(C(C)C)cc3)c(=O)[nH]2)cc1C,-4%,?,-27%,?
Cn1cnc(-c2nccc3c(=O)[nH]c(OCCCC(F)(F)F)nc23)c1,.,?,53%[57.5 µM],.
Cc1ccc(NCc2cccn2-c2nnc(N3CCC(C(=O)NC(C)C)CC3)s2)cc1,i,-8%,89µM*,-22
COc1cccc(Nc2c3c(nc4nncn24)CCC3)c1,-4%,6%,3%,-8
Cc1ccc(-c2ccc(=O)n(CC(=O)N(C)[C@H](C)c3ccccc3)n2)cc1,.,.,-2%,.
COc1ccccc1NC(=O)C1=C(C)NC(Nc2nc3ccccc3o2)=NC1c1ccccc1Br (configuration not stated),.,.,16%,.
Cc1cc(C)cc(NC(=O)COc2cccc3c(=O)n(C)ccc23)c1,i,20%,-6%,86*
CCOC(=O)CC(NC(=O)Cn1nnc(-c2ccc(Cl)cc2)n1)c1ccc(OC)cc1 (configuration not stated),6%,3%,9%,2
CCn1c(=O)cc(OCC(=O)Nc2cc(OC)c(OC)c(OC)c2)c2ccccc21,-5%,-9%,8%,90*
O=c1c(-c2ccc(O)cc2)coc2cc(O)cc(O)c12,19%,?,71µM*!,-12
COc1ccc(N2CCN(C(=O)Cc3coc4ccc(C)cc34)CC2)cc1,-9%,5%,15%,-22
C=C1CC[C@@H]2[C@](C)(CO)[C@H](O)CC[C@@]2(C)[C@@H]1C/C=C1/C(=O)OCC1OC(=O)/C(=C/CO)C(O)C[C@@H]1C(=C)CC[C@@H]2[C@](C)(CO)[C@H](O)CC[C@]21C (some centres not stated),.,-10%[20.6 µM],-6%[12.6 µM],.
COc1cc(C(=O)Nc2ccccc2OCc2cc(=O)n3cc(C)sc3n2)cc(OC)c1OC,i,-16%,89µM*,-3
CC(=O)Nc1sc2c(c1-c1ccc3nsnc3c1)CCNC2,.,.,7%,.
O=C(c1ccccc1O)N(Cc1ccco1)Cc1cccs1,.,.,0%,.
CC(C)(C)c1ccc(OCC(=O)Nc2ccc(S(=O)(=O)Nc3ncccn3)cc2)cc1,-6%,-13%,4%,79*
Cc1ccc(NC(=O)C2CCN(S(=O)(=O)c3cccc4nsnc34)CC2)cc1F,-12%,-35%,-3%,93*
NC[C@@H](O)c1ccc(O)c(O)c1,.,.,-16%,.
Cc1ccc(C)c(Nc2nn3c(=O)c4ccc(C(=O)NCc5ccccc5)cc4nc3s2)c1,i,2%,-23%,63*
CCS(=O)(=O)Nc1ccc(Oc2ccc(F)cc2F)c(-c2cn(C)c(=O)c3[nH]ccc23)c1,.,.,-2%,.
CCC(C)/C=C(C)/C=C/C1=CC2=C(Cl)C(=O)C(C)(OC(C)=O)C(=O)C2=CN1C(CC(=O)O)C(=O)O (configuration not stated),.,-4%[53.3 µM],-26%[29.8 µM],.
C=CC(=O)Nc1cc(Nc2nccc(-c3cn(C)c4ccccc34)n2)c(OC)cc1N(C)CCN(C)C,.,0%,25µM*,.
CN(C)c1cc(NC(=O)CNC(C)(C)C)c(O)c2c1C[C@H]1C[C@H]3[C@H](N(C)C)C(=O)C(C(N)=O)=C(O)[C@]3(O)C(=O)C1=C2O,.,.,40µM*,.
Cc1cc(NC(=O)C2CCN(S(=O)(=O)c3ccc(Br)s3)CC2)ccc1Br,i,-6%,2%,76*
SMILES,SKOV3 invasion,FH mod,NTMT1 inhibitor,DRV1 agonist
Cc1noc(C)c1S(=O)(=O)Nc1ccc(C(=O)Nc2ccc(C(C)C)cc2)cc1,i,-13%,-14%,91*
COc1ccc(CCNc2ncnc3c2cnn3-c2ccc(F)cc2)cc1,-4%,9%,5%,66*
COc1ccccc1NC(=O)c1cc2ccc3cccnc3c2[nH]1,0%,-29%,-10%,93*
Cc1ccc(-n2ncc3c(N4CCN(C)CC4)ncnc32)cc1,-2%,0%,-1%,45
CCCCCn1c(=O)[nH]c2cc(C(=O)N3CCN(c4cccc(C(F)(F)F)c4)CC3)ccc2c1=O,-16%,-4%,15%,61*
COc1ccc(NC(=O)C2CCN(c3ccc(Sc4ccc(C)cc4)nn3)CC2)cc1,-7%,3%,1%,64*
COC(=O)c1ccc(NC(=O)c2cc3cc(C)ccc3n2C)cc1,4%,3%,-1%,-5
COc1cc2c(Nc3ccc(NC(=O)c4ccccc4)cc3)ncnc2cc1OCCCN1CCOCC1,-5%,-16%,-9%,.
O=C(Cc1nnc(-c2ccncc2)s1)Nc1ccc(F)c(C(F)(F)F)c1,.,.,17%,.
COc1ccc(CCNC(=O)C(=O)NCC(c2cccs2)S(=O)(=O)c2ccc(F)cc2)cc1 (configuration not stated),3%,-16%,0%,85*
Cc1cccc(N(C)S(=O)(=O)c2nnc(NC(=O)c3cccs3)s2)c1,-4%,-7%,14%,73*
C=C1C(=O)O[C@@H]2/C=C(\C)C(=O)/C=C/[C@](C)(O)C[C@@H](OC(=O)C(C)C)[C@@H]12,.,7%[53.3 µM],-19%[29.8 µM],.
C[C@@H]1CN(CC(=O)N2CC(C)(C)c3ncc(Cc4ccc(F)cc4)cc32)[C@@H](CN2CCOC[C@H]2C)CN1,.,.,79µM*!,.
CCn1c(=O)cc(OCC(=O)N2CCN(c3ccc(OC)cc3)CC2)c2ccccc21,-8%,-13%,-6%,81*
Cc1ccc(C)c(N(C)C(=O)Cc2c(C(=O)O)[nH]c3ccc(Cl)cc23)c1,i,-18%,22%,70*
O=C(Nc1ccc(Br)cc1)c1ccc(F)c(S(=O)(=O)NC2CCCCCC2)c1,?,?,7%,8
CCCCC(CC)CNC(=O)CCCc1nnc2n(CCC)c(=O)c3sccc3n12 (configuration not stated),2%,-10%,9%,80*
O=C(c1ccc(F)cc1)C1CCN(CCn2c(=S)[nH]c3ccccc3c2=O)CC1,.,6%[53.3 µM],18%[57.5 µM],68*
COc1ccc(Cn2ccc3nc(C)c(C(=O)NCc4ccc(F)cc4)cc3c2=O)cc1,?,-15%,-2%,63*
Cc1ccc(S(=O)(=O)Nc2ccc(C(=O)Nc3nc(-c4ccc(Cl)cc4)cs3)cc2)cc1,.,.,11%[57.5 µM],.
Cc1cc(C)cc(NS(=O)(=O)c2ccc3[nH]cc(C(=O)NCCc4ccccc4)c(=O)c3c2)c1,-4%,-7%,1%,79*
CCOC(=O)N1CCN(c2ncc3c(n2)CC(c2ccccc2O)CC3=O)CC1 (configuration not stated),2%,-15%,-23%,76*
Cc1c(-c2ccc(O)cc2)n(Cc2ccc(OCCN3CCCCCC3)cc2)c2ccc(O)cc12,2%,-6%[53.3 µM],?,4
